The text below walks through data of PubChem BioAssay (NCATS).

Inconclusive results are not listed. Values without a mark were called inactive. Activity calls are given as the source filed them. Unless noted, calls come from the whole dose curve; as a rule, active = well fitted curve in the direction sought with a large enough effect; inconclusive = small, poorly fitted or top-dose-only effect, or another doubt; inactive = no such curve, though single readings can be large; an effect the other way counts as inactive or inconclusive. Where a SMILES comes first, the peptide text is derived from it. Bridges are numbered along the chain shown (N, C = ends). [ ]: non-standard residue; d: D form. hArg = N=C(N)NCCCC[C@H](N)C(=O)O; Mpa = O=C(O)CCS

Experiment [1] is described as follows: qHTS to identify inhibitors of the type 1 interferon - major histocompatibility complex class I in skeletal muscle: primary screen against the NCATS Pharmaceutical Collection (AID 1347407).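 Note: luminescence of HiBiT knocked into endogenous HLA-B as interferon-induced MHC class I level; % is set by controls: 0 for no effect and ±100 for the full control effect.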 In short, it runs like this: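 A qHTS format is used: 8-point, 1:5 compound series with 46 uM top final concentration, applied alongside 4 ng/ml IFN-beta to HLA-B*08:01-HiBiT knock-in myoblasts. Luminescence is measured after 24 h treatment.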
On the technique in general: In qHTS, concentration-response curves come from the screen itself.

Experiment [2] concerns the target Protein phosphatase 1D (Homo sapiens) (UniProt O15297). In words: RapidFire Mass Spectrometry qHTS Assay for Modulators of WT P53-Induced Phosphatase 1 (WIP1) (AID 1347424).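 Note: amount of dephosphorylated VEPPL-S-QETFS peptide product formed by WIP1; series mostly up to about 63 µM; plate controls were DMSO wells for no effect and GSK830371 inhibitor control at 10 µM for full effect.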 In short, it runs like this:
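10 nM WIP1 preincubated with compounds 1 hr at room temperature in pH 7.5 Tris buffer with 30 mM MgCl2, 1 mM TCEP; 2 uM VEPPL-pS-QETFS phosphopeptide for 5 min, formic acid quench; dephosphorylated product quantified by RapidFire MS against labelled standard.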

The target is the same in experiment [3]. In words: Rhodamine-PBP qHTS Assay for Modulators of WT P53-Induced Phosphatase 1 (WIP1) (AID 1347425). Note: % of control where 0% means no effect. In short, it runs like this: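 Read-out: Rhodamine-PBP fluorescence (ex 525/em 598 nm) for released Pi, read each minute for 11 min after adding 10 uM VEPPL-pS-QETFS; signal taken as f1 minus pre-substrate f0. Enzyme 5 nM WIP1 with 1 hr room-temperature compound preincubation.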

Experiment [4] can be described thus: Primary qHTS for inhibitors of La Crosse Virus (LACV) - induced cell death in SH-SY5Y cells (AID 1508616).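 Note: top concentration of the series differs between compounds; 0% = infected DMSO wells and 100% = uninfected DMSO wells; higher means more rescue of cells from virus-induced death.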 In short, it runs like this: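 Luminescent ATP readout (ATPLite 1step, 5 min room temperature) measured rescue from LACV-induced death after 6 days of infection at 0.01 MOI; normalized to infected DMSO wells and uninfected DMSO wells.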
Experiment [5] deals with Calcium and integrin-binding protein 1 (Homo sapiens) (UniProt Q99828). Description: Primary qHTS for Identification of Calcium Integrin Binding Protein 1 (CIB1) Competitor (AID 1508620).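 Note: GST tagged CIB1 binding a fluorescein labelled alphaIIb integrin peptide tracer; top concentration of the series differs between compounds; % is set by controls: 0 for no effect and ±100 for the full control effect.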 In short, it runs like this:
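Fluorescence polarization competition: GST-tagged CIB1 (1 uM final) preincubated with compound 15 min at room temperature, then FITC-labelled alphaIIb peptide (100 nM final) added. After 15 min at room temperature, polarization read at Ex 480/Em 540.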

Experiment [6] is described as follows: A High-Content qHTS Against Drug Library for the Identification of Small Molecules that Inhibit DYT1 Early Onset Primary Dystonia-Associated Cell Pathology (AID 1645839; calls by dose curve; note: series mostly up to about 46 µM). In short, it runs like this:
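Flp-In T-REx 293 cells with tetracycline-inducible EGFP-delE hTOR1A (WT EGFP-hTOR1A as reference), 800 cells/well; compound added with tetracycline, 48 h at 37 C. Fixed, permeabilized cells imaged; %pathology (punctate TorsinA) primary, cell count counterscreen.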

A short description of experiment [7]: Primary qHTS for inhibitors of nuclear receptor binding SET domain protein 2 (NSD2) in an isogenic RCH-ACV NSD2 p.E1099K mutant (9B) (AID 1645876). Note: nearly all actives have a fitted effect of over 70% in size.
Experiment [8] in a line: Primary qHTS for inhibitors of nuclear receptor binding SET domain protein 2 (NSD2) in an RCH-ACV wild type WT cells (2C) (AID 1645877). For activity change, negative = cell killing: % is set by controls: 0 for no effect and ±100 for the full control effect. Note: nearly all actives have a fitted effect of over 70% in size.
Experiment [9] deals with Cytochrome P450 2D6 (Homo sapiens) (UniProt P10635). Description: Cytochrome P450 family 2 subfamily D member 6 (CYP2D6) small molecule antagonists: luciferase biochemical (cell-free) qHTS assay (AID 1645840; active = well fitted curve in the direction sought with a large enough effect in the repeat runs; an effect the other way counts as inactive or inconclusive; note: nearly all actives have a fitted effect of over 55% in size; note: potency is the fitted concentration of half-maximal effect; for activity change, negative = inhibition: series mostly up to about 57 µM; % is set by controls: 0 for no effect and ±100 for the full control effect). In short, it runs like this:
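P450-Glo luminescent screen: recombinant CYP2D6 enzyme–proluciferin substrate mix preincubated with compound 10 min at room temperature, then NADPH regeneration added for 1 h at room temperature. Detection reagent added for 20 min; luciferin light read as relative luminescence units.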

Experiment [10] deals with Cytochrome P450 2C9 (Homo sapiens) (UniProt P11712). In words: Cytochrome P450 family 2 subfamily C member 9 (CYP2C9) small molecule antagonists: luciferase biochemical (cell-free) qHTS assay (AID 1645842; active = well fitted curve in the direction sought with a large enough effect in the repeat runs; an effect the other way counts as inactive or inconclusive; note: nearly all actives have a fitted effect of over 55% in size; note: potency is the fitted concentration of half-maximal effect). In short, it runs like this:
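Luminescence, after 20 min with luciferin detection reagent, reflected CYP2C9 turnover during a 1 h NADPH-driven reaction at 37C. Enzyme-substrate mix contained 0.4% bovine serum albumin and was preincubated with compound 10 min at room temperature.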

Chain of Calcium and integrin-binding protein 1 (Homo sapiens) (Q99828 whole entry, looked up): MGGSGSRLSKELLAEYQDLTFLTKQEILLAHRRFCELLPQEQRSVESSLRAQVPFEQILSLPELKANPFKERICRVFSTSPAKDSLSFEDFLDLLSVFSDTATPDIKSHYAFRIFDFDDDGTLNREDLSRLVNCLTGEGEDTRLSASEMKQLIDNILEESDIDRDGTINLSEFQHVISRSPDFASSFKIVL
Chain of Cytochrome P450 2C9 (Homo sapiens) (P11712 whole entry, looked up): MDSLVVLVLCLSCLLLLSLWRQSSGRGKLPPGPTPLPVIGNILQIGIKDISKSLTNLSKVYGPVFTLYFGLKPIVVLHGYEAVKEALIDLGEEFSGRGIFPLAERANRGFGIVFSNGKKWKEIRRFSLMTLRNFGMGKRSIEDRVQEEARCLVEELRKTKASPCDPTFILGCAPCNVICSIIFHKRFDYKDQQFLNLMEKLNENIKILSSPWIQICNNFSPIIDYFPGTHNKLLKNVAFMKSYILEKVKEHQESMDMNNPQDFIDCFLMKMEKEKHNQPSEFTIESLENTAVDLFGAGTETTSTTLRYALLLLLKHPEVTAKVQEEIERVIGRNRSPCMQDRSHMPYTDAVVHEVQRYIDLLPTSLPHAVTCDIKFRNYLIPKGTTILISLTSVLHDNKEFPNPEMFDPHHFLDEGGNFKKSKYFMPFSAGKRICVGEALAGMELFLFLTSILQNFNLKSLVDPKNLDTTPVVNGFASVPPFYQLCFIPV
Chain of Protein phosphatase 1D (Homo sapiens) (O15297 whole entry, looked up): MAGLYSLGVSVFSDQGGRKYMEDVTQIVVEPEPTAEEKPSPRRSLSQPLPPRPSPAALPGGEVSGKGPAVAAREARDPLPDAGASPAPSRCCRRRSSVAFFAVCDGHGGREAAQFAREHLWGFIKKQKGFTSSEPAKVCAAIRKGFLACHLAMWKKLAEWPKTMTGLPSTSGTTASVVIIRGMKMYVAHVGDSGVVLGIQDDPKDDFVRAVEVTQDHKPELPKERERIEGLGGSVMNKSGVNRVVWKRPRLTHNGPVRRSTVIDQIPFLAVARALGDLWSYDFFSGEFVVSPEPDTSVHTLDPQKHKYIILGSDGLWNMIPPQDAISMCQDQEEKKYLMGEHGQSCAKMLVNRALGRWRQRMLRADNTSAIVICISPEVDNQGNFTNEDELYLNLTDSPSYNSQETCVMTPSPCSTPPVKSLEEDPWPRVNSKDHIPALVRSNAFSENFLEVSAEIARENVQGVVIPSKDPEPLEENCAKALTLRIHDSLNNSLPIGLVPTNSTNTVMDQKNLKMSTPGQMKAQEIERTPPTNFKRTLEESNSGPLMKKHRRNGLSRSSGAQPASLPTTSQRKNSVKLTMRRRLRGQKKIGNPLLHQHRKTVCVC
Chain of Cytochrome P450 2D6 (Homo sapiens) (P10635 whole entry, looked up): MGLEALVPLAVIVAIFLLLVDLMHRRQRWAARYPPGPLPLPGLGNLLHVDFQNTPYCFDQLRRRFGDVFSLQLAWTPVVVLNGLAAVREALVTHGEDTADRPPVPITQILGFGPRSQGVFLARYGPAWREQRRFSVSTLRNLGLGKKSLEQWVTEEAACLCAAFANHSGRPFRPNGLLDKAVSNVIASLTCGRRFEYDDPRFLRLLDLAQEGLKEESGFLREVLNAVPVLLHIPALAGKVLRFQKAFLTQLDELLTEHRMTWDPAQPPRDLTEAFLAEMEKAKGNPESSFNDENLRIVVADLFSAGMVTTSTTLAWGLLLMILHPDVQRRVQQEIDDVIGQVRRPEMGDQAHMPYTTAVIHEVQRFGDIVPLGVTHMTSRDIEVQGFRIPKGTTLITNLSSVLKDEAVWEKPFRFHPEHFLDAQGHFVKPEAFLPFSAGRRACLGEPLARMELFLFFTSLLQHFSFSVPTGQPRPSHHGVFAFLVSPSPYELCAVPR

With `NC(N)=NCCN1CCCCCCC1`, the activity change, negative = inhibition in experiment [1] is -12.2% [at 0.727 µM]; in experiment [2] it was 2.05% [at 0.505 µM]; in experiment [3], 1.78% [at 0.575 µM]; in experiment [5] it was -2.06% [at 1.07 µM]. Moreover, the activity change in experiment [4] was -10.9% [at 0.0343 µM]. The % pathology change, negative = correction in [6] was -4.73% [at 0.369 µM]. In addition, in experiment [7], the outcome is “inactive [at 0.588 µM]”. For the same compound, the activity change, negative = cell killing in [8] was 1.99% [at 0.588 µM].
Regarding `CN[C@@H]1[C@@H](O)[C@@H](O[C@@H]2[C@H](O)[C@H](O[C@H]3OC(CN)=CC[C@H]3N)[C@@H](N)C[C@H]2N)OCC1(C)O` (stereo not given in full), the outcome in [1], in experiment [2], in experiment [3], in experiment [4] and in [5] was inactive. Further, the Potency result in [6] and in experiment [7] was “inactive” each time.
On to `O=C(O)COC(=O)Cc1ccccc1Nc1c(Cl)cccc1Cl`, for which the call in [1], in [2], in experiment [3], in experiment [4] and in [5] was inactive. For the same compound, the Potency result in experiment [6], in experiment [9], in [7] and in experiment [8] was “inactive” each time. Besides, the Potency in experiment [10] was 17.4 µM (active).
As to `CN1CCN(C(=O)C2CCCCC2)CC1`, the result in experiment [1], in experiment [2], in experiment [3], in experiment [4] and in [5] was inactive. For the same compound, the Potency entry in experiment [6], in experiment [9], in [10], in [7] and in experiment [8] was “inactive” in each case.
On to `Cc1cc(-n2nc3ccc(Cl)cc3n2)c(O)c(C(C)(C)C)c1`, for which the call in [1], in experiment [2], in experiment [3], in experiment [4] and in experiment [5] was inactive. Moreover, the Potency result in [6], in experiment [9], in [10], in experiment [7] and in experiment [8] was “inactive” in each case.
With `O=C(NCN1CCOCC1)c1cnccn1`, the compound was called inactive in experiment [1], in [2], in experiment [3], in experiment [4] and in experiment [5]. Besides, the Potency entry in experiment [9], in experiment [10] and in experiment [7] was “inactive” each time.
`CCc1nnc(NS(=O)(=O)c2ccc(N)cc2)s1`: the compound was called inactive in experiment [1], in experiment [2], in experiment [3], in [4] and in experiment [5]. Further, the Potency entry in experiment [6], in experiment [9], in experiment [7] and in [8] was “inactive” each time.
In the case of `NC(=O)CCCCC1CCSS1` (stereo not given), the compound was classed as inactive in experiment [1], in experiment [2], in [3], in experiment [4] and in [5]. The Potency result in experiment [6], in [9], in experiment [10] and in experiment [7] was “inactive” each time.
Regarding `COc1cc(C(=O)NCCCCCC(=O)O)cc(OC)c1OC`, the result in [1], in [2], in experiment [3], in [4] and in [5] was inactive. In addition, the Potency result in experiment [6], in experiment [9], in experiment [10], in experiment [7] and in experiment [8] was “inactive” each time.
Turning to `CC(=O)Nc1ccc(C(=O)O)cc1`, the compound was called inactive in experiment [1], in [2], in experiment [3], in experiment [4] and in experiment [5]. Further, the Potency entry in experiment [6], in [9], in experiment [10] and in experiment [7] was “inactive” in each case.
With `C[N+]1(C)CCCC(OC(=O)C(O)(c2ccccc2)c2ccccc2)C1` (stereo not given), the call in experiment [1], in experiment [2], in [3], in experiment [4] and in experiment [5] was inactive. In addition, the Potency result in [6], in [10], in experiment [7] and in experiment [8] was “inactive” each time. The Potency in experiment [9] was 12.3 µM (active).
In the case of `Cc1c(I)c(=O)n(-c2ccccc2)n1C`, the call in experiment [1], in experiment [2], in [3], in [4] and in [5] was inactive. Besides, the Potency entry in [6], in experiment [9], in [10], in experiment [7] and in experiment [8] was “inactive” throughout.
In the case of `CCC(C)(CN(C)C)OC(=O)c1ccccc1` (stereo not given), the result in experiment [1], in experiment [2], in experiment [3], in [4] and in experiment [5] was inactive. Further, the Potency result in [6] and in experiment [7] was “inactive” throughout.
`NC(=O)[C@@H]1CSSCCC(=O)N[C@@H](CCCCN=C(N)N)C(=O)NCC(=O)N[C@@H](CC(=O)O)C(=O)N[C@@H](Cc2c[nH]c3ccccc23)C(=O)N2CCC[C@H]2C(=O)N1` ([Mpa][hArg]GDWPC-NH2; disulfide 1-7): the outcome in experiment [1], in experiment [2], in experiment [3], in experiment [4] and in experiment [5] was inactive. For the same compound, the Potency result in experiment [9] and in experiment [10] was “inactive” throughout.
Consider `C/C=C1\[C@H]2C=C(C)C[C@]1(N)c1ccc(=O)[nH]c1C2`, for which the compound was called inactive in experiment [1], in [2], in [3], in [4] and in experiment [5]. The Potency entry in [6], in [9], in [10], in experiment [7] and in experiment [8] was “inactive” each time.
As to `CC(C)CCOC(=O)c1ccc(N(C)C)cc1`, the result in experiment [1], in experiment [2], in experiment [3], in [4] and in experiment [5] was inactive. Further, the Potency result in experiment [6], in experiment [9], in [7] and in experiment [8] was “inactive” throughout. In addition, the Potency in experiment [10] is 6.92 µM (active).
In the case of `CCCCCCCCCCCCCCCCCCO`, the compound was classed as inactive in experiment [1], in experiment [2], in [3], in experiment [4] and in experiment [5]. Moreover, the Potency result in experiment [6], in [9], in experiment [10], in experiment [7] and in experiment [8] was “inactive” each time.
In the case of `CC(O)CCCCn1c(=O)c2c(ncn2C)n(C)c1=O` (stereo not given), the compound was classed as inactive in experiment [1], in experiment [2], in experiment [3], in experiment [4] and in experiment [5]. Moreover, the Potency entry in [6], in experiment [10], in [7] and in experiment [8] was “inactive” throughout.
For the compound `CCCCCC(C)N` (stereo not given), the call in [1], in experiment [2], in [3], in experiment [4] and in [5] was inactive. The Potency result in experiment [6], in [9], in [10], in experiment [7] and in experiment [8] was “inactive” throughout.
Regarding `CC(=O)Oc1cccc(C)c1`, the compound was classed as inactive in [1], in [2], in experiment [3], in [4] and in [5]. In addition, the Potency result in experiment [6], in [9], in [10], in experiment [7] and in experiment [8] was “inactive” in each case.
As for `COc1ccccc1OCC(O)CO` (stereo not given), the outcome in [1], in experiment [2], in experiment [3], in experiment [4] and in experiment [5] was inactive. The Potency entry in experiment [6] and in experiment [7] was “inactive” throughout.
For the compound `C[C@]1(Cn2ccnn2)[C@H](C(=O)O)N2C(=O)C[C@H]2S1(=O)=O`, the compound was called inactive in experiment [1], in [2], in [3], in experiment [4] and in experiment [5]. Moreover, the Potency result in experiment [6], in experiment [9], in experiment [10], in [7] and in experiment [8] was “inactive” in each case.
With `COc1ccc(Cc2cnc(N)nc2N)cc1OC`, the call in experiment [1], in experiment [2], in experiment [3], in experiment [4] and in experiment [5] was inactive. The Potency result in experiment [6], in experiment [9], in experiment [10], in experiment [7] and in experiment [8] was “inactive” each time.
